PubChem BioAssay AID651774 (Broad Institute, 2012)
Measured potencies and affinities stand elsewhere. A number with no mark means an inactive call. How the calls were made is not given here.

test: HeLa cell viability loss – 24 h, dry powder, cytotoxicity control, dose response (AID 651774); details: CellTiter-Glo ATP luminescence; series mostly up to 35 µM; activity change, negative = cytotoxicity: at the top concentration

Compound	activity change, negative = cytotoxicity [%]
CC(C)c1ccc(CNc2nn[nH]n2)cc1	-3.7
N#Cc1ccc(CC(=O)NC2CCCC2)cc1	12.5
CS(=O)(=O)c1ccc(CC(=O)NC2CCCC2)cc1	0.072
c1cc(N2CCCC2)ccc1CNc1nn[nH]n1	-1.33
O=C(Cc1cccc(C(F)(F)F)c1)NC1CCCC1	-3.06
Cn1nnc(NCc2ccc(N3CCCC3)cc2)n1	-6
O=C(Cc1ccc(-c2ccccc2)cc1)N1CCC(F)(F)CC1	11.8
O=C(Cc1ccc(-c2ccncc2)cc1)NC1CCCC1	-0.196
Cn1nnc(NCc2ccc(C(F)(F)F)cc2)n1	-1.34
O=C(Cc1ccc2ccccc2c1)NC1CCCC1	3.82
O=C(Cc1ccc(-c2ccccc2)cc1)NCC1CCCC1	9.56
CCn1nnnc1NCc1ccccc1	0.61
COc1ccc(CC(=O)NC2CCCC2)cc1	-1.46
CN1CCN(C(=O)Cc2ccc(-c3ccccc3)cc2)CC1	9.96
O=C(Cc1cccc(OC(F)(F)F)c1)NC1CCCC1	-1.72
O=C(Cc1ccc(-c2ccccc2)cc1)NC1CCCCC1	-10.4
c1ccc(CNc2nn[nH]n2)cc1	-14.7
O=C(Cc1ccccc1F)NC1CCCC1	16
CCn1nnc(NCc2ccccc2)n1	14
O=C(Cc1ccc(-c2ccccc2)cc1)NC1CCNCC1	-0.852
O=C(Cc1ccncc1)NC1CCCC1	-5.41
Cn1nnnc1NCc1ccccc1	11.8
O=C(Cc1cccc(-c2ccccc2)c1)NC1CCCC1	-4.43
O=C(Cc1ccc(-c2ccccc2)cc1)NC1CCOCC1	-3.83
O=C(Cc1ccc(-c2ccccc2)cc1)NC1CCC1	8.77
O=C(Cc1cccc(F)c1)NC1CCCC1	-2.5
CN(C(=O)Cc1ccc(-c2ccccc2)cc1)C1CCCC1	-9.17
O=C(Nc1nnc(-c2ccc3c(c2)OCCO3)o1)C1CCCCC1	-9.17
